Results taken from PubChem BioAssay (NCATS).
Inconclusive results are not listed. A number with no mark means an inactive call. Calls of active or inactive are those of the source. Calls follow the shape of the dose curve; as a rule, active = well fitted cell-killing curve with a large enough effect; inconclusive = small, poorly fitted or top-dose-only effect, or effect the other way; inactive = no such curve, though single readings can be large or run the other way.

Assay: Quantitative High-Throughput drug screen in 47 multiple myeloma cell lines against the NCATS MIPE library collection: JJN3_DSMZ cell viability assay (AID 1918966; also: nearly all actives have a fitted effect of over 50% in size)
Conditions: JJN3 myeloma cells viability, CellTiter-Glo ATP, 48 h; series mostly up to 45.8 µM; viability, % of DMSO: at the top concentration
Excerpt: PI: Beverly A. Mock Ph.D.
Laboratory of Cancer Biology and Genetics,
Center for Cancer Research, National Cancer Institute,
National Institute of Health, Bethesda, Maryland
Drug resistance and disease progression are common in multiple myeloma (MM) patients, underscoring the need for new therapeutic combinations. […] We hypothesized that effective combinations would reduce MYC expression and enhance p16 activity. […] These preclinical data identify potentially useful drug combinations for evaluation in drug-resistant MM and reveal potential mechanisms of combined drug sensitivity.
Described herein is the primary MIPE qHTS used to cherrypick compounds. Validated compounds were then further tested for potential synergistic activiy.
[1] Peat TJ, Gaikwad SM, Dubois W, Gyabaah-Kessie N, Zhang S, Gorjifard S, Phyo Z, Andres M, Hughitt VK, Simpson RM, Miller MA, Girvin AT, Taylor A, Williams D, D'Antonio N, Zhang Y, Rajagopalan A, Flietner E, Wilson K, Zhang X, Shinn P, Klumpp-Thomas C, McKnight C, Itkin Z, Chen L, Kazandijian D, Zhang J, Michalowski AM, Simmons JK, Keats J, Thomas CJ, Mock BA. Drug combinations identified by high-throughput screening promote cell cycle transition and upregulate Smad pathways in myeloma. Cancer Lett. 2023 Aug 1;568:216284. doi: 10.1016/j.canlet.2023.216284. Epub 2023 Jun 24. PMID: 37356470; PMCID: PMC10408729.
SEQUENCE No. (e.g., 1, 2, 3, etc.); […] (e.g., Cells, Incubation, Reagent, etc.); VALUE and DESCRIPTION.
1; Cells; 5 uL; white, solid bottom 1536-well Greiner assay plate.
2; Compounds; 23 nL; Kalypsis pin tool (Wako USA) equipped with a 1536-well pin head to transfer to the assay plates.
3; Incubation; 48 hours; 37C incubation.
4; Reagent;5uL; CellTiter Glo (Promega).
5; Detector; 425V; Luminescence; Viewlux PerkinElmer.
NOTES (numbers refer to Sequence numbers above)
1. The cell-based screening methods employed in this study were like those previously published. Briefly, the corresponding myeloma cell lines were screened in 1,536-well plates with 500 cells, 5-uL per well for inhibition of cell viability (assessed by measuring ATP levels with CellTiterGlo).
2. NCATS MIPE 4.0 library of approved and investigational drugs were added using the Kalypsis pin tool. Wells treated with DMSO only for 100% viability and media only wells for 0% viability were used as controls.
3. The assay plates were covered and incubated for 48 hours in a 37C, 5% CO2 incubator with controlled humidity.
4. After 48 hours, CellTilter-GloTM luminescent substrate mix (Promega) reagent was added to the assay plate and plates we incubated for 5 min at room temperature.
5. Signal was measured as median relative luminescence units on a ViewLux (PerkinElmer) multiplate reader.
[1] Heske CM, Davis MI, Baumgart JT, Wilson K, Gormally MV, Chen L, Zhang X, Ceribelli M, Duveau DY, Guha R, Ferrer M, Arnaldez FI, Ji J, Tran HL, Zhang Y, Mendoza A, Helman LJ, Thomas CJ. Matrix Screen Identifies Synergistic Combination of PARP Inhibitors and Nicotinamide Phosphoribosyltransferase (NAMPT) Inhibitors in Ewing Sarcoma. Clin Cancer Res. 2017 Dec 1;23(23):7301-7311. doi: 10.1158/1078-0432.CCR-17-1121. Epub 2017 Sep 12. PMID: 28899971; PMCID: PMC6636827.
Potency is read from the fitted curve at half-maximal effect.

For `CS(=O)c1ccc(-c2nc(-c3ccc(F)cc3)c(-c3ccncc3)[nH]2)cc1` (stereo not given), which Potency is on record?
The Potency was 2.15 µM (active).

Which Potency does the source give for `COc1ccc2c(Oc3ccc(NC(=O)c4c(C)n(CC(C)(C)O)n(-c5ccccc5)c4=O)cc3F)ccnc2c1` here?
The Potency was 8.33 µM (active).

For `CNC(=O)c1ccc2cc(C3(O)CCn4cncc43)ccc2c1` (stereo not given), which “viability, % of DMSO” value is on record?
Its value is 134%.

For `CC(=O)Oc1cc2c(s1)CCN(C(C(=O)C1CC1)c1ccccc1F)C2` (stereo not given), which Potency is on record?
Its Potency is 2.35 µM (active).

With `CC1CCC(C(=O)N(c2cc(C#CC(C)(C)C)sc2C(=O)O)C2CCC(O)CC2)CC1` (stereo not given) as the molecule, how does the Potency read?
The Potency was 18.7 µM (active).

With `Nc1ncnc2ccccc12` as the molecule, how does the “viability, % of DMSO” value read?
The value was 163%.

For `COc1ccc(-c2oc3c(CC=C(C)C)c(OC4O[C@H](CO)[C@@H](O)[C@H](O)[C@@H]4O)cc(O)c3c(=O)c2OC2O[C@@H](C)[C@H](O)[C@@H](O)[C@@H]2O)cc1` (stereo not given in full), which Potency is on record?
The Potency was 18.7 µM (active).

With `O=c1cc(-c2ccc(O)cc2)oc2cc(O)cc(O)c12` as the molecule, how does the Potency read?
Its Potency is 3.32 µM (active).

With `CC=CCC=CCCC(=O)[C@H]1O[C@@H]1C(N)=O` as the molecule, how does the Potency read?
The Potency was 16.6 µM (active).

For `Cc1c(O)cccc1C(=O)N[C@@H](CSc1ccccc1)[C@H](O)CN1C[C@H]2CCCC[C@@H]2C[C@@H]1C(=O)NC(C)(C)C`, which Potency is on record?
The Potency was 18.7 µM (active).

Which Potency does the source give for `Cc1[nH]c(C=C2C(=O)Nc3ccc(S(=O)(=O)Cc4c(Cl)cccc4Cl)cc32)c(C)c1C(=O)N1CCC[C@H]1CN1CCCC1` here?
The Potency was 23.5 µM (active).

With `O=C(Nc1cccc(Br)c1)c1cccc(S(=O)(=O)N2CCCCCC2)c1` as the molecule, how does the Potency read?
The Potency was 20.9 µM (active).

For `O=C(NC1CCOCC1)c1ccc(-c2cc(-c3cn[nH]c3-c3ccccn3)ccn2)cc1`, which “viability, % of DMSO” value is on record?
The value was 139%.

Which “viability, % of DMSO” value does the source give for `CC1(C)O[C@H]2C[C@@H]3[C@H]4CCC5=CC(=O)C=C[C@]5(C)[C@@]4(F)[C@@H](O)C[C@]3(C)[C@]2(C(=O)CO)O1` here?
The value was 99.2%.

For `CC[C@@H]1C=C(C)C[C@H](C)C[C@H](OC)[C@H]2O[C@@](O)(C(=O)C(=O)N3CCCC[C@@H]3C(=O)O[C@H](C(C)=C[C@@H]3CC[C@H](Cl)[C@H](OC)C3)[C@H](C)[C@@H](O)CC1=O)[C@H](C)C[C@H]2OC`, which Potency is on record?
The Potency was 20.9 µM (active).

Which “viability, % of DMSO” value does the source give for `CCC(=O)O[C@]1(C(=O)CO)CC[C@H]2[C@@H]3CCC4=CC(=O)CC[C@]4(C)[C@@H]3CC[C@@]21C` here?
Its value is 119%.

Which Potency does the source give for `O=C(O)C(O)Cc1ccc(O)c(O)c1` (stereo not given) here?
Its Potency is 23.5 µM (active).

With `Cc1ccc(Nc2cc(-c3cccc(N4C(=O)c5ccccc5C4=O)c3)ncn2)cc1NS(C)(=O)=O` as the molecule, how does the Potency read?
Its Potency is 18.7 µM (active).

For `O=C(O)[C@H]1O[C@H](Oc2cc3oc(-c4ccccc4)cc(=O)c3c(O)c2O)[C@H](O)[C@@H](O)[C@H]1O`, which Potency is on record?
Its Potency is 13.2 µM (active).

For `Clc1ccc(-c2nc3sccn3c2C=NOCc2ccc(Cl)c(Cl)c2)cc1`, which “viability, % of DMSO” value is on record?
The value was 114%.

For `O=C(O)C=Cc1ccc(O)c(O)c1`, which Potency is on record?
The Potency was 10.5 µM (active).

With `O=C1c2ccccc2-[n+]2ccc3c([nH]c4ccccc43)c21` as the molecule, how does the Potency read?
The Potency was 1.48 µM (active).

Which Potency does the source give for `O=c1cc(CN2CCOCC2)occ1OCCCCCSc1ccnc2cc(C(F)(F)F)ccc12` here?
Its Potency is 7.43 µM (active).

With `CC#CCn1c(N2CCC[C@@H](N)C2)nc2c1c(=O)n(Cc1nc(C)c3ccccc3n1)c(=O)n2C` as the molecule, how does the Potency read?
Its Potency is 3.72 µM (active).

Which Potency does the source give for `Oc1ccc(C2CCN(c3ccnc4ccccc34)CC2)cc1O` here?
The Potency was 16.6 µM (active).

For `CO[C@@H](C(=O)N1Cc2[nH]nc(NC(=O)c3ccc(N4CCN(C)CC4)cc3)c2C1)c1ccccc1`, which Potency is on record?
The Potency was 23.5 µM (active).

For `CCC(CC)[C@H](NC(C)=O)[C@@H]1[C@H](O)[C@@H](C(=O)O)C[C@@H]1N=C(N)N`, which “viability, % of DMSO” value is on record?
The value was 125%.

With `CC1(C)CCC(CN2CCN(c3ccc(C(=O)NS(=O)(=O)c4ccc(NCC5CCOCC5)c([N+](=O)[O-])c4)c(Oc4cnc5[nH]ccc5c4)c3)CC2)=C(c2ccc(Cl)cc2)C1` as the molecule, how does the Potency read?
The Potency was 20.9 µM (active).

Which “viability, % of DMSO” value does the source give for `CC1(C)CCC[C@@]2(C)[C@@H]1CC[C@@]1(C)OC(=O)C[C@H]21` here?
The value was 135%.

Which Potency does the source give for `COc1cc2ncnc(-n3nc(-c4ccccn4)nc3N)c2cc1OC` here?
The Potency was 4.69 µM (active).

With `CC(C(=O)O)c1ccc(-c2ccccc2)c(F)c1` (stereo not given) as the molecule, how does the “viability, % of DMSO” value read?
The value was 122%.

Which Potency does the source give for `CC[C@@]1(O)C[C@H](O[C@H]2C[C@H](N(C)C)[C@H](O[C@H]3C[C@H](O)[C@H](O[C@H]4CCC(=O)[C@H](C)O4)[C@H](C)O3)[C@H](C)O2)c2c(cc3c(c2O)C(=O)c2c(O)cccc2C3=O)[C@@H]1C(=O)OC` here?
The Potency was 0.296 µM (active).

With `COCCOc1nc(-c2ccc(Cl)c(Cl)c2)n(-c2ccc(NC(=O)CCl)cc2)n1` as the molecule, how does the Potency read?
The Potency was 23.5 µM (active).

For `COc1cc2ncnc(Nc3ccc(F)c(Cl)c3)c2cc1OCCCN1CCOCC1`, which Potency is on record?
Its Potency is 42.9 µM (active).

Which Potency does the source give for `O=C(Nc1ccccc1-c1cn2c(CN3CCNCC3)csc2n1)c1cnc2ccccc2n1` here?
Its Potency is 9.35 µM (active).

For `CC(C)(C)Cn1c(N)nc2ccc(-c3[nH]c(C(C)(C)C)nc3-c3ccc(F)cc3)nc21`, which Potency is on record?
The Potency was 20.9 µM (active).

For `Cc1c(NC(=O)c2ccc(C(C)(C)C)cc2)cccc1-c1cn(C)c(=O)c(Nc2ccc(C(=O)N3CCOCC3)cc2)n1`, which Potency is on record?
Its Potency is 14.8 µM (active).

Which Potency does the source give for `CN(C)Cc1ccc(-c2nc3cccc4c3n2CCNC4=O)cc1` here?
Its Potency is 18.7 µM (active).

For `OC[C@H]1O[C@@H](n2cnc3c2NC=NC[C@@H]3O)C[C@H]1O`, which Potency is on record?
Its Potency is 23.5 µM (active).

For `c1ccc2c(Cc3c[nH]c4ccccc34)c[nH]c2c1`, which Potency is on record?
Its Potency is 26.4 µM (active).
